Rows were chosen to be rich in hits. Some 8% of all compounds tested hit in one or more screens of this group.
Lassa entry inh = inhibitors of Lassa virus binding or cell entry; AID 540256; actives 1.2% (n = 300,000); Potency, µM (top dose mostly 37.9 µM), inactives show at the top dose activity change, negative = inhibition, hits mostly inhibitors; Lassa virus pseudotype entry inhibition, cell reporter; calls by dose curve; tested in HEK293 cells; further: potency means the concentration at half of the fitted maximal effect; on the % scale 0 is the no-effect control and ±100 the full control effect; nearly all actives have a fitted effect of over 50% in size
MARV entry inh = blocks Marburg virus binding to or entry into cells. Potency, µM (series often up to 37.8 µM), for the others: at the highest dose activity change, negative = inhibition, usual class: inhibitors. actives 1.8% (n = 300,000). Marburg virus pseudotyped entry inhibition, cell reporter; calls by dose curve; tested in HEK293 cells; further: potency means the concentration at half of the fitted maximal effect; on the % scale 0 is the no-effect control and ±100 the full control effect
SARS PLP yeast = SARS-CoV PLP inhibition in yeast. S. cerevisiae expressing SARS-CoV PLpro, growth rescue. Potency, µM (series often up to 32.9 µM), for inactives: at the highest dose activity, positive = growth rescue, most hits filed as activators. actives 0.19% (n = 330,000); calls by dose curve; further: potency means the concentration at half of the fitted maximal effect; 0% is about no effect; nearly all actives have a fitted effect of over 55% in size
FMDV inh = blocks foot and mouth disease virus. FMDV antiviral cell-based qHTS. Potency, µM (highest dose often 57.9 µM), for the others: at the top dose activity change, negative = inhibition, usual class: inhibitors. actives 1.2% (n = 410,000). AID 1159524; calls by dose curve; tested in HEK293T cells; further: read-out not given here; potency means the concentration at half of the fitted maximal effect; on the % scale 0 is the no-effect control and ±100 the full control effect; nearly all actives have a fitted effect of over 45% in size
HCMV inh = blocks human cytomegalovirus replication | actives 4.5% (n = 410,000) | activity change, negative = inhibition, % at 57.5 µM | HFF cells, HCMV-luciferase reporter, 72 h; hits give low values; in the data active means activity change below about -60%; inconclusive means no clear call, values can overlap the other calls; inactive means above about -39%; further: on the % scale 0 is the no-effect control and ±100 the full control effect
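Two-dose cell screen: HFF monolayers treated with compounds and infected with luciferase-expressing HCMV at 1 PFU/cell, 72 h at 37C, then lysed for luciferase measurement.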
HCV inhibitor = inhibitors of hepatitis C virus infection. Huh7.5.1 HCVcc-Cre infection, luciferase reporter, 44 h. Potency, µM (titrated, usually from 41.8 µM), without a hit: top-dose activity change, negative = inhibition, hits mostly inhibitors. actives 3.4% (n = 340,000); active means well fitted inhibition curve with a large enough effect; inconclusive means small, poorly fitted or top-dose-only effect, or another doubt; inactive means no such curve, though single readings can be large or run the other way; further: potency means the concentration at half of the fitted maximal effect; on the % scale 0 is the no-effect control and ±100 the full control effect
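Infectious HCV cell culture screen: compound-treated cells (1,000/well, pre-plated 4 h) are infected with HCVcc-Cre at roughly 0.5 moi and grown 44 h. Infection is quantified by luciferase signal after 15 min substrate incubation at room temperature.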
* marks the source's active call; other numbers are inactive results; ? = inconclusive; nt = not tested or not shown; ! = not confirmed by another sample; [ ] = another dose, or the depositor's remark.

SMILES	Lassa entry inh	MARV entry inh	SARS PLP yeast	FMDV inh	HCMV inh	HCV inhibitor
CCOc1ccccc1NC(=O)Cn1c(=O)n(Cc2cccs2)c(=O)c2cccnc21	nt	1%[46.1 µM]	nt	-14%	-23	nt
CC(=O)c1cccc(NC(=O)C2CCCN(c3nnc(-n4cccc4)s3)C2)c1 (stereo not drawn)	0%[46.1 µM]	nt	nt	0%	-103*	nt
CCN(CC)S(=O)(=O)c1ccc(NC(=O)c2ccc(NS(C)(=O)=O)cc2)cc1	-23%	8%	1%	-18%	-30	?
Cc1cc(-n2c(C)cc(C(=O)COc3ccccc3[N+](=O)[O-])c2C)no1	9%	-6%[46.1 µM]	-2%	38%	13	-27%
CCN1CCC(CNCc2cn(-c3ccc(OC)cc3)nc2-c2ccccc2Cl)C1 (stereo not drawn)	?	4µM*	-1%	35%	-71*	11µM*
COC(=O)C1=C(C)N(Cc2cccc(C(F)(F)F)c2)C(=NCc2ccccc2C(F)(F)F)NC1c1cccc(F)c1 (stereo not drawn)	nt	nt	nt	nt	-78*	nt
COc1cccc(-c2nnc(NC(=O)c3ccc(S(=O)(=O)N4CC(C)OC(C)C4)cc3)o2)c1 (stereo not drawn)	?	?	4%	-11%	-94*	?
CCOc1ccc(-n2c(Cc3ccccc3)nnc2SCc2nc(-c3cccs3)no2)cc1	?	4%[46.1 µM]	nt	0%	-7	nt
COc1cc(-c2nc(Cn3nnc(C(=O)Nc4ccccc4C)c3C)c(C)o2)cc(OC)c1OC	-9%[46.1 µM]	?	nt	?	-38	nt
CN(C)c1ccc(/C=C/c2ccc3ccccc3n2)cc1	nt	nt	-4%	6.3µM*	nt	?
COc1ccccc1CNC(=O)C(=O)NCC(c1cccs1)S(=O)(=O)c1ccccc1 (stereo not drawn)	2%[46.1 µM]	nt	nt	?	6	nt
COc1cc(NC(=O)c2cc([N+](=O)[O-])ccc2NC(=O)CNC2CCCCC2C)cc(OC)c1 (stereo not drawn)	?	?	1%	-24%	-3	6.3µM*
OC(CCN1CCCCC1)(c1ccccc1)C1CCCCC1 (stereo not drawn)	nt	5µM*	1%	-16%	-35	nt
O=C(N[C@@H]1c2ccccc2C2(CCN(Cc3c(O)ccc4ccccc34)CC2)[C@H]1O)c1ccccc1	nt	nt	nt	13%	nt	nt
COc1cccc(C(C(=O)NC2CCCCC2)N(C(=O)Cc2cccs2)c2ccc(-n3cnnn3)c(OC)c2)c1 (stereo not drawn)	?	?	1%	47%	-2	?
Cc1ccc(-c2csc(N3CCC[C@@H]3C(=O)NCCn3c([C@H](C)N)nc4ccccc43)n2)cc1	nt	nt	nt	nt	0	nt
CC(C)=CCC/C(C)=C/CO/N=C1\C[C@@H](O)[C@@H](O)[C@@H]2[C@@H]3C(=O)N(Cc4ccccc4)C(=O)[C@@H]3CC[C@H]12	nt	3%[14.2 µM]	nt	nt	nt	nt
Cc1cccc(N2CCN(C(=O)c3cc4ccc5cccnc5c4[nH]3)CC2C)c1 (stereo not drawn)	14%[46.1 µM]	nt	nt	-21%	-108*	nt
Cc1cc(C)cc(N2CCn3c2nc2c3c(=O)n(Cc3ccc(Cl)cc3)c(=O)n2C)c1	-4%[46.1 µM]	nt	nt	-1%	14	nt
CN(C)c1ccc(/C=C/c2nc3ccccc3s2)cc1	2.2µM*	2µM*	-2%	5µM*	-92*	-8%
O=C(NCCc1ccccc1)C(c1cccs1)N(C(=O)CCl)c1ccc(Cl)cc1 (stereo not drawn)	18µM*	?	-75%	35µM*	-100*	?
Cn1nnnc1SCCNCc1ccc(OCc2ccccc2Cl)cc1	-3%[46.1 µM]	?	nt	0%	-105*	nt
CC(C)C[C@@H](CN=[N+]=[N-])N1CCN(C)CCC1=O	nt	nt	-3%	-8%	-62*	7%
Cc1ccc(NC(=O)c2cc3ccccc3o2)cc1S(=O)(=O)N(C)C	?	16%	-2%	-36%	12	11µM*
COc1ccc(/C=N\NC(=O)c2ccc(F)cc2)cc1COc1cc(F)ccc1[N+](=O)[O-]	?	-20%	-2%	25µM*	19	10µM*
SMILES	Lassa entry inh	MARV entry inh	SARS PLP yeast	FMDV inh	HCMV inh	HCV inhibitor
Cc1ccc(Nc2nc3c(c(=O)[nH]2)CCCC3)cc1	-1%	2%	?	32%	22	?
Cc1nc(C(F)(F)F)ccc1C(=O)N1CCC1(C)C(=O)NS(=O)(=O)c1ccc(C(C)(C)C)cc1 (stereo not drawn)	nt	nt	nt	-16%	-81*	nt
O=c1cnn(-c2ccc(Cl)cc2Cl)c(-c2ccccc2)c1	?	-40%	-5%	2%	78	?
C/C(=N\NC(=O)c1ccc(Cn2cc(Br)cn2)o1)c1ccc(NC(=O)c2ccoc2C)cc1	-25%	?	-17%	-7%	24	7.1µM*
COc1cccc(-n2c(=O)c3c(C)c(C)sc3n(Cc3ccccc3C#N)c2=O)c1	1%[46.1 µM]	-8%[46.1 µM]	nt	1%	1	nt
CCOc1ccc(NC(=O)CC2C(=O)N(c3ccc(OC)cc3)C(=O)N2CCc2cccs2)cc1 (stereo not drawn)	7.3µM*	?	-1%	5%	-27	-21%
S=C(Nc1ccccc1Cl)N1CCCC(c2ccccc2)=N1	-14%	-23%[46.1 µM]	-1%	-9%	-25	-84%
CCOC(=O)c1c(-c2ccccc2)[nH]c2ccc(C)cc12	nt	nt	nt	nt	-16	nt
C[C@H]1[C@@H](NC(=O)NCc2ccccc2)CC[C@@]23CCCN2C(=O)CCC[C@@H]13	nt	nt	nt	nt	-38	nt
CSc1nc(O)c(C(c2ccc(O)cc2)c2c(O)nc(SC)[nH]c2=O)c(=O)[nH]1	nt	nt	0%	-6%	-69*	13%
CCCCc1ccc(NC(=O)CSc2nc3ccccc3nc2N2CCOCC2)cc1	-6%[46.1 µM]	?	nt	-8%	-3	nt
Cc1ccc(Nc2nnc(-c3ccc(C)c(S(=O)(=O)N4CCN(C)CC4)c3)c3ccccc23)cc1	-12%[46.1 µM]	0%[46.1 µM]	nt	-6%	-8	nt
Cc1cc(C)c(/C=C/c2onc(C)c2S(=O)(=O)N2CCC(C(=O)N3CCN(c4ccccc4)CC3)CC2)c(C)c1	?	nt	nt	-5%	30	nt
C/C(=N\NC(=O)c1ccccc1)c1ccccc1F	15%[46.1 µM]	?	2%	32%	7	12%
CCOCCCn1c(SCC(=O)Nc2cccc(OC)c2)nc2ccccc2c1=O	-26%[46.1 µM]	nt	2%	-6%	-73*!	?
CS(=O)(=O)c1ncc(Cl)c(C(=O)Nc2c(C(=O)Nc3ccccc3)oc3ccccc23)n1	0%[46.1 µM]	-24%[46.1 µM]	nt	28µM*	5	nt
Cc1cc(NC(=O)c2ccc(Br)c(S(=O)(=O)N3CCCC3)c2)no1	1%	-27%	0%	?	-69*	?
Nc1ncnc2c1ncn2C1C=C(CO)C(O)C1O (stereo not drawn)	0.25µM*	?	nt	-1%	nt	?
COc1ccc(C(CC(=O)NCc2ccccc2)N2Cc3ccccc3C2=O)cc1 (stereo not drawn)	?	nt	nt	20%	-26	nt
O=C(N1CCN(c2ccccn2)CC1)N1c2ccccc2Sc2ccccc21	?	?	-11%	?	-66*	?
O=C(Nc1ccc(N2CCOCC2)c(Cl)c1)c1c(F)c(F)c(F)c(F)c1F	-4%	-6%	0%	?	-27	8.9µM*
CCC1(C2CCN(C(=O)c3ccccc3C)CC2)NC(=O)N(CCc2scnc2C)C1=O (stereo not drawn)	nt	nt	nt	13%	nt	nt
O=C(CSc1cn(CCNC(=O)c2ccc3ccccc3c2)c2ccccc12)NCc1ccco1	nt	nt	-1%	?	-68*	?
